Screens (PubChem BioAssay)
CYP2C19 act = cytochrome P450 2C19 (human) activation; P33261; recombinant CYP2C19, luciferin-H EGE luminescence; stronger effect = higher value; 0 = fully inhibited enzyme, 1 = untreated enzyme; activation factor at 5 µM; 96,000 tested, under 10 active; AID 1025;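 active = activation factor of at least 2 at 5 µM in the primary screen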
D1 allo mod = D1 dopamine receptor (human) allosteric modulation; AID 641; 58,000 tested, 5.9% active; P21728; B-score at 10 µM; HEK293 D1, CRE-luciferase, dopamine EC30 potentiation; actives deviate in either direction;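 active = luminescence count or its row- and column-corrected plate score outside the 99.7% band of the plate's sample wells, on either side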
Target sequence (P21728 whole entry, looked up): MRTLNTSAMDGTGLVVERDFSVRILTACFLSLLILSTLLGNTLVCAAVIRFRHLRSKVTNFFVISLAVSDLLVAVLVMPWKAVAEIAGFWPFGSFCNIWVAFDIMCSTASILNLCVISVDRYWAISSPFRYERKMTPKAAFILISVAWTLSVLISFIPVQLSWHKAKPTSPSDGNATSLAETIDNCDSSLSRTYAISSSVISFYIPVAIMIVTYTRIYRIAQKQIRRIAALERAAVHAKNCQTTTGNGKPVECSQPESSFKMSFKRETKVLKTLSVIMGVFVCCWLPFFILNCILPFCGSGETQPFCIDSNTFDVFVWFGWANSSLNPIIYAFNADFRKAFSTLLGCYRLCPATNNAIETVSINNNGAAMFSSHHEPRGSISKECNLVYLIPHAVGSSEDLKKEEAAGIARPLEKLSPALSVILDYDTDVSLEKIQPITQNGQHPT
hDAT+cocaine = human DAT dopamine uptake with cocaine, either direction. Q01959. LLC-PK1 hDAT cells, [14C]-dopamine uptake with cocaine IC80; actives deviate in either direction. B-score at 10 µM. 110,000 tested, 1.3% active;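 active = Z score or B-score, a plate-position-corrected score, falls beyond the plate's 99.7% confidence bounds, in either direction; inactive = both scores lie inside the 99.7% bounds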
CYP2C9 inhib = inhibitors of human CYP2C9; P11712; AID 777; inhibition, % at 5 µM; 96,000 tested, 20% active; CYP2C9 Supersomes, luciferin-H conversion, luminescence;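 active = blocking of liver enzyme CYP2C9 beyond about 50% at 5 µM, limit read from the data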
CYP2C9 activ = CYP2C9 (human) activation | recombinant CYP2C9, luciferin-H conversion, luminescence; stronger effect = higher value; factor 1 = untreated enzyme, 0 = blocked | P11712 | 96,000 tested, 1.4% active | activation factor at 5 µM;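 active = activation factor of 2 or more for CYP2C9 at a 5 µM dose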
CYP2C19 inhib = blocks human cytochrome P450 2C19. P33261. CYP2C19 Supersomes, luciferin-H EGE luminescence, 30 min. 96,000 tested, 21% active. inhibition, % at 5 µM;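 active = CYP2C19 inhibition above a set limit at 5 µM in the primary screen, cut at about 50% in these data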
Of the large screens only hits and unclear results are named; the others gave an inactive call. An excerpt weighted towards active compounds, which were near 28% of everything screened.

CN1C(=O)C(O)(CC(=O)c2ccc3c(c2)OCO3)c2ccccc21 (stereo not drawn)	none
CN(C)S(=O)(=O)Nc1ccc2c(c1)OCO2	CYP2C19 inhib 76
Cc1ccc2cc(CN(Cc3nnnn3C3CCCCC3)CC3CCCO3)c(=O)[nH]c2c1 (stereo not drawn)	CYP2C19 inhib 81
CCn1c2ccccc2c2cc(NC(=O)C(C)Oc3ccccc3)ccc21 (stereo not drawn)	CYP2C19 inhib 60.9 (no result: D1 allo mod)
O=C(O)c1cccc(CSc2nc(-c3ccc(Cl)cc3)cc(C(F)(F)F)n2)c1	hDAT+cocaine 3.01 (no result: D1 allo mod)
CSc1cccc(NC(=O)COc2ccccc2)c1	none
CC1=C(C(=O)OCCOC(C)C)C(c2cc3c(cc2Br)OCO3)C2=C(CCCC2=O)N1 (stereo not drawn)	CYP2C19 inhib 89
CCC1CCCCN1Cc1ccc(OC)c(C)c1 (stereo not drawn)	none (no result: D1 allo mod)
C=CCNC(=O)CN(c1ccc(F)cc1)S(=O)(=O)c1ccc(OC)cc1	CYP2C9 inhib 64, CYP2C19 inhib 92
CCOC(=O)c1c(C)[nH]c(C)c1C(=O)CSc1nnc(-c2ccncc2)n1C	CYP2C9 inhib 63, CYP2C19 inhib 98 (no result: hDAT+cocaine)
COc1ccc(NC(=O)c2ccc(C(=O)c3cc(OC)ccc3OC)cc2)cc1	none (no result: D1 allo mod)
Cc1cccc2cc(C#N)c(N3CCN(C)CC3)nc12	D1 allo mod -2.2
CC1CN(Cc2ccccc2Cl)CC(C)O1 (stereo not drawn)	none (no result: D1 allo mod)
Oc1cccc(-c2nc3ccccc3s2)c1	D1 allo mod -8.7 (no result: hDAT+cocaine)
CC(=O)c1cn(CC(=O)Nc2ccc(C)cc2C)c2ccccc12	none (no result: CYP2C19 act, D1 allo mod, CYP2C9 inhib, CYP2C9 activ, CYP2C19 inhib)
CCCCC(=O)Nc1ccc(C(=O)N2CCCC(C(=O)OCC)C2)cc1 (stereo not drawn)	CYP2C19 inhib 92
Nc1nonc1C(=O)NC(c1ccccc1)c1ccccc1	CYP2C9 inhib 77.5, CYP2C19 inhib 90.0
Cc1cc(-c2nnc3n2N=C(c2ccc(-c4ccccc4)cc2)CS3)n[nH]1	none
O=C(Nc1ccc(N2CCOCC2)cc1)c1cnsn1	D1 allo mod -6.8
Cn1nc(OC(=O)Nc2ccc(F)cc2)cc1C(F)(F)F	none (no result: D1 allo mod)
COc1ccc(S(=O)(=O)N2CCc3ccccc32)cc1C(=O)OCc1c(C)noc1C	CYP2C9 inhib 99, CYP2C19 inhib 95 (no result: D1 allo mod)
Cc1occc1-c1nnc(SCC(=O)NC2CCCC2)n1-c1ccccc1	none (no result: CYP2C19 act, D1 allo mod, CYP2C9 inhib, CYP2C9 activ, CYP2C19 inhib)
CC1CC(C)CN(S(=O)(=O)c2ccc(C(=O)N3CCN(c4ccccc4)CC3)cc2)C1 (stereo not drawn)	CYP2C9 inhib 82, CYP2C19 inhib 68
CCOC(=O)CNC(=O)c1cc(-c2ccc3c(c2)OCCO3)oc1C	none
O=C(CSc1nccc(-c2ccc(Br)cc2)n1)NCCc1ccccc1	CYP2C19 inhib 62 (no result: D1 allo mod)
CSc1ccc(Cl)c(C(=O)Nc2ccc(OCC(N)=O)cc2)c1	none (no result: D1 allo mod)
Cc1cccc(C)c1NC(=O)c1c(-c2ccccc2)noc1C	none
CC(C)c1ccc(CN2CCC(C(=O)NCc3cccnc3)CC2)cc1	none (no result: D1 allo mod)
O=C(NCc1ccccn1)C1CCC(=O)N1C1CCCCC1 (stereo not drawn)	none (no result: D1 allo mod)
O=C(Cc1cccs1)NCc1cccs1	none
CCSc1nc2c(c(=O)[nH]c(=O)n2C)n1C	none (no result: D1 allo mod)
N/C(COc1ccccc1)=N\NS(=O)(=O)c1ccccc1	none (no result: D1 allo mod)
N#Cc1cc2c(nc1SCC(O)CS(=O)(=O)Cc1ccccc1)CCCC2 (stereo not drawn)	D1 allo mod -3.6, CYP2C9 inhib 58
Cc1ccc(-c2nnn(CC(=O)NCCc3ccc4c(c3)OCO4)n2)o1	CYP2C9 inhib 89, CYP2C19 inhib 60
CCOC(=O)C(C)Sc1cc(CS(=O)(=O)c2ccccc2)nc(-c2ccccc2)n1 (stereo not drawn)	CYP2C9 inhib 96, CYP2C19 inhib 77 (no result: D1 allo mod)
COC(=O)c1cc2c(s1)CS(=O)C2 (stereo not drawn)	none (no result: CYP2C19 act, CYP2C9 inhib, CYP2C9 activ, CYP2C19 inhib)
CC(C)c1cc(NCCCN2CCOCC2)n2c(nc3ccccc32)c1C#N	none (no result: CYP2C19 act, CYP2C9 inhib, CYP2C9 activ, CYP2C19 inhib)
CCOc1ccc(-c2nnn(CC(=O)NCc3ccc4c(c3)OCO4)n2)cc1	none (no result: CYP2C19 act, D1 allo mod, CYP2C9 inhib, CYP2C9 activ, CYP2C19 inhib)
COC(=O)CSc1nnc(-c2ccc(S(=O)(=O)N3CCC(C)CC3)cc2)o1	none
COC(=O)c1nc2n(n1)C(c1cc(OC)ccc1OC)C(C(=O)OC1CCCCC1)=C(C)N2 (stereo not drawn)	CYP2C9 inhib 68
O=C(CSc1nc2ccccc2n1CC(=O)N1CCCC1)Nc1nccs1	none
